Reference: PubChem BioAssay (Tox21)
Inconclusive results are not listed. Where a call stands in place of a potency, no number is given. Calls of active or inactive are those of the source. Calls come from the whole dose curve.

Each compound was assayed against Muscarinic acetylcholine receptor M1 (Homo sapiens) (UniProt P11229) (assay: Cholinergic receptor muscarinic 1 (CHRM1) small molecule antagonists, cell-based qHTS assay (AID 1963588; note: nearly all actives have a fitted effect of over 40% in size)). Settings: CHRM1-CHO antagonist mode, calcium flux fluorescence; series mostly up to 61.5 µM.
Sequence of Muscarinic acetylcholine receptor M1 (Homo sapiens) (P11229 whole entry, looked up): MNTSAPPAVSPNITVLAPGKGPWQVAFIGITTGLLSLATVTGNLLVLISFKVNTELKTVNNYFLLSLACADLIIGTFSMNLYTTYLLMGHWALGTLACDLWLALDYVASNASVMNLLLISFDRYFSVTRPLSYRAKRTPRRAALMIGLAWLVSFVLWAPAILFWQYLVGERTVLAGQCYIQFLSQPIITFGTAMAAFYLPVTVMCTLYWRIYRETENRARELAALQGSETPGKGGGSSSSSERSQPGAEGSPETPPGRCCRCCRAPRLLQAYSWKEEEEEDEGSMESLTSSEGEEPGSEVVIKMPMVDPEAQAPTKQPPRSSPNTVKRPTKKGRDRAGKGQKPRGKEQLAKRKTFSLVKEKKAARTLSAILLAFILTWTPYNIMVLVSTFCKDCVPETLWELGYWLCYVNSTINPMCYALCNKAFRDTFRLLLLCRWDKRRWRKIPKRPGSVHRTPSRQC
Excerpt: National Center for Advancing Translational Sciences [NCATS]
Division of Preclinical Innovation [DPI]
U.S. Environmental Protection Agency [EPA]
National Institutes of Environmental Health Sciences [NIEHS]
National Toxicology Program [NTP]
U.S. Food and Drug Administration [FDA]
The CHRM1 is a muscarinic receptor. This receptor plays a crucial role in learning and memory processes and has long been identified as a promising therapeutic target for the improvement of cognitive decline in Alzheimer's disease (AD). The CHRM1-CHO cell line stably expressing human muscarinic acetylcholine receptor M1 (CHRM1) can be used for screening agonists and antagonists of interactions between CHRM1 and its ligands. The CHRM1-CHO Calcium Flux Assay is a homogeneous fluorescence-based assay for detecting the intracellular calcium level using FDSS kinetic plate reader system.
Tox21 Assay Protocol Summary:
CHRM1-CHO cells were dispensed at 1000 cells/3uL/well in 1536-well black-clear bottom plates using a Multidrop Dispenser. After the assay plates were incubated at a 37 C/5% CO2 incubator for 18 h, 3 uL of Dye Loading Buffer was transferred to the assay plate by a Flying Reagent Dispenser. The assay plates were incubated at 37 C for 1h. For antagonist mode, 23 nL of compounds dissolved in DMSO, positive controls or DMSO only was transferred to the assay plate by a pin tool. After 5 min incubation at room temperature, 1.5 uL of acetylcholine at 50nM was added to each well. The fluorescence intensity in the plates was measured using FDSS 7000EX kinetic plate reader for 3 min at 1 sec intervals. Each test compound was measured at 15 concentrations in three independent runs.
Potency is the fitted concentration of half-maximal effect.

Compound | Potency | activity, negative = inhibition
CCc1nn(C2CCCCC2)c2cc(C3(C#N)CCC(C(=O)O)CC3)ccc12 (stereo not given) | inactive | 
C[C@H](N)C(=O)N[C@@H](C)C(=O)NC1[C@H]2CN(c3nc4c(cc3F)c(=O)c(C(=O)O)cn4-c3ccc(F)cc3F)C[C@@H]12 (stereo not given in full) | inactive | 
COc1ccc(N)c([N+](=O)[O-])c1 | inactive | 
CCCCCCCCCC[N+](C)(C)[O-] | inactive | 
CN1CN(C)CN(C)C1 | inactive | 
Cc1ccsc1C(=CCCN1CCC[C@@H](C(=O)O)C1)c1sccc1C | inactive | 
COc1ccc(C(=O)Nc2nc3ccccc3c(NCc3ccccc3)c2C#N)cc1 | inactive | 
c1cnc2c(n1)CCCC2 | inactive | 
COc1ccccc1OC(=O)Oc1ccccc1OC | inactive | 
Cc1cc(C)c(NC(=O)CN(CC(=O)O)CC(=O)O)c(C)c1Br | inactive | 
Cc1cc(C)c(C=O)c(C)c1 | inactive | 
CN(C)CCN(Cc1ccc(Cl)cc1)c1ccccn1 | 7.29 µM (active) | 
O[C@@H](CNC[C@H](O)[C@H]1CCc2cc(F)ccc2O1)[C@@H]1CCc2cc(F)ccc2O1 | inactive | 
O=C(/C=C/c1ccccc1)OCCCc1ccccc1 | inactive | 
CCCCCCCCN(C)CCCCCCCC | inactive | 
CCCCc1ccc(N)cc1 | inactive | 
O=C1OC(=O)C2CCCCC12 (stereo not given) | inactive | 
C=C1CC[C@H]2O[C@]2(C)CC[C@@H]2[C@@H]1CC2(C)C | inactive | 
CN(C)CCC=C1c2ccccc2C=Cc2ccccc21 | inactive | 
Cc1cnc(C)c(C)n1 | inactive | 

Compound | Potency | activity, negative = inhibition
CCCCCCCCCOC(=O)c1ccc(O)cc1 | inactive | 
Cc1cc(OI)c(C(C)C)cc1-c1cc(C(C)C)c(OI)cc1C | inactive | 
C/C(=C(\CCOP(=O)(O)O)SC(=O)c1ccccc1)N(C=O)Cc1cnc(C)nc1N |  | 1.74% [at 5.58 µM] (inactive)
O=C1OCc2ccccc21 | inactive | 
C=CCSSCCC | inactive | 
O=c1c2ccccc2nnn1CCl | inactive | 
C=C(C)C(=O)OC1CC(C)CC(C)(C)C1 (stereo not given) | inactive | 
CCCCNc1c(C(=O)OCC)c(C)nc2c1cnn2CC | inactive | 
O=c1[nH]cccc1O | inactive | 
O=[N+]([O-])c1cccc(S(=O)(=O)NCCNS(=O)(=O)c2cccc([N+](=O)[O-])c2)c1 | inactive | 
CC(Oc1cc(Cl)ccc1Cl)C(=O)O (stereo not given) | inactive | 
O=S(=O)(c1ccccc1)c1ccc(Cl)cc1 | inactive | 
O=c1cccccc1O | inactive | 
Nc1nc(-c2ccccc2)c(Br)c(=O)[nH]1 | inactive | 
Cc1cccc(C)c1C | inactive | 
O=CN1CCCCC1 | inactive | 
CCOCCOCCOC(C)=O | inactive | 
O=[N+]([O-])c1ccc(F)c(Cl)c1 | inactive | 
CC1=CCC(=C(C)C)CC1 | inactive | 
CC1(C)C(=O)C(C)(C)C1=O | inactive | 
